Measured values from the supplement of paper PMC6555819.

tested on: RARa:RXR (NR concentration 270 nM, RXRa partner concentration 90 nM); assay: PBM binding z-score (relative to random genomic background probes); higher = stronger binding; sequences stand for … in GC…GCGATTGACAGCGTAGAATGAAGG
Summary of the method: (§1)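 Probes were double-stranded and carried 34-nt variable regions with direct-repeat seeds, single-nucleotide variants, half-site ablations and random human genomic background sequences, printed on custom Agilent 4×180K protein-binding microarrays. Arrays were incubated 1 h with ligand-free nuclear receptor dimers in PBS pH 7.4, 2% milk, 0.02% Triton X-100, 1 mM DTT, 0.2 mg/mL BSA and 0.4 mg/ml salmon testes DNA. Antibodies against each partner (one per run) detected binding, and scanned fluorescence was regression-normalized. Binding z-scores use the random background probes as reference.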

| Sequence | PBM binding z-score |
| --- | --- |
| GATACAGGGTCAAGGCGAGAGTACGCGTATTGAT | 4.83 |
| CCTCACGGGTCACGAGGTTATAGCACGACGAGCG | 5.63 |
| ATCTCTAGGTAAAGATAGTTCAGTGATTGCAAAT | 0.722 |
| TCACCAAGGTGAAGGTCGTTGATCCCTCTGTAGA | 1.94 |
| GCTGCTGGGTCAACTGATGGTCAGCTAAAGCTCG | 2.61 |
| TCTTCTAGATCAACAGGAGGTTAAGAAAGATCGA | 1.32 |
| TCATATAGGTATACAGGTGAAAGTCCGTAAGTTA | 1.03 |
| CCTGCTAGGTCGATGGTCAGCTAAAGCAGCTCGC | -0.143 |
| GCTAGCAGGCAATTTGGGTCACTCAATGACGGGC | 1.08 |
| CGTCCAAGGTCAGAAAGGTCAGTGAATGCCGAGT | 5.92 |
| AGAATGACGTTATTAAGATCAGGGAATTGCGGTC | -0.472 |
| CCGACTGGGGCATAAGGTTACCTTAAGCCAGCCC | 1.22 |
| ACTTACGGGTGAACGAGGTTATAGCACGCGTATA | 2.01 |
| AGAATTAGGTTATTAAGATCAGGGAATTGCGGTC | 0.229 |
| GATACAGGGTCAAGGACAGAGTACGCGTATTGAT | 4.72 |
| ATCGAAAGGTCGACGAGGCGAGTATACACCGTTT | 3.26 |
| TGAATGAGGTTATAGATCAGGGAACGTGGCGTCG | 1.58 |
| CCTAGCCGGCCAGGGTCACTCAAGCATTTCGCTT | 3.45 |
| CCTACTGGGCCAACGTCATTGATCAGTCAAAGCA | 0.0251 |
| GCTAGTTGCTCAGTAAAAGGTCACACACCGGTCG | 5.72 |

| Sequence | PBM binding z-score |
| --- | --- |
| TCTTGTAGATCAGCGGGTTAAGAAAGCTGGCCAA | 0.653 |
| ACTAGCTGGCCAAGTTTGGGTCACTCAAACAAAG | 0.811 |
| TCTAGTTGGTCAAAGGTCAGACACTCGAAATGCG | 6.17 |
| ACTAGCAGGCCAAGTTCGGGTCACTCAAACAAAG | 3.19 |
| CGTCCAAGGTCAATGCTAGTTCAGTGAAAGCATT | 4.79 |
| CAGTCTAGGTCAGGGCCAGTATAGGAGGAACGTT | 1.2 |
| TCGAGTAGGTTACCAATGGGGCATTCAACTTTCT | 0.916 |
| TGAGTGAGGTTAAAGATCAGGGAACGTGGCGTCG | 3.26 |
| AGAAGGAGGTTACCAAAGATCAGGGAAACGCTTG | 1.46 |
| GCTAGTAGGCCATTTGGGTCACTCAATGACGGGC | 0.598 |
| ACAGACAGGTGATGAAGGTCACTCAGGCTATCAT | 2.83 |
| ACTTACGGGTCAACCAGGTTATAGCACGCGTATA | 5.34 |
| TCTTGAAGATCAAGCAGGTTAAGAAAGCCTGAGT | 0.215 |
| TGAATGGGGTTATAAGATCAGGGAACGTTGCAAA | 3.06 |
| ATATGTAGGTTATCTGGTCATTCAGTTTGCGCAT | 0.738 |
| ACTAGCAGGCCAAGTTTGAGTCACTCAAACAAAG | -0.0649 |
| CCTCCTGGGCCATTCAGAGGTCATTGATCATATG | 4.93 |
| CCTAGCAGGACAATCTGGGTCACTCAAGGCTTGA | 1.67 |
| TCATATAGGTAATACAGGTGAAAGTAGGCATCTA | 1.07 |
| CGTCACAGTTCAACTAAGGTAACGTAAAGCACGC | 2.28 |

tested on: RARa homodimer (NR concentration 270 nM); assay: as above
Summary of the method: as §1

| Sequence | PBM binding z-score |
| --- | --- |
| GATACAGGGTCAAGGCGAGAGTACGCGTATTGAT | 1.14 |
| CCTCACGGGTCACGAGGTTATAGCACGACGAGCG | 0.537 |
| ATCTCTAGGTAAAGATAGTTCAGTGATTGCAAAT | 1.29 |
| TCACCAAGGTGAAGGTCGTTGATCCCTCTGTAGA | -1.46 |
| GCTGCTGGGTCAACTGATGGTCAGCTAAAGCTCG | -0.59 |
| TCTTCTAGATCAACAGGAGGTTAAGAAAGATCGA | 0.555 |
| TCATATAGGTATACAGGTGAAAGTCCGTAAGTTA | 1.2 |
| CCTGCTAGGTCGATGGTCAGCTAAAGCAGCTCGC | -0.87 |
| GCTAGCAGGCAATTTGGGTCACTCAATGACGGGC | -0.688 |
| CGTCCAAGGTCAGAAAGGTCAGTGAATGCCGAGT | 3.03 |
| AGAATGACGTTATTAAGATCAGGGAATTGCGGTC | -0.0308 |
| CCGACTGGGGCATAAGGTTACCTTAAGCCAGCCC | -0.764 |
| ACTTACGGGTGAACGAGGTTATAGCACGCGTATA | 0.821 |
| AGAATTAGGTTATTAAGATCAGGGAATTGCGGTC | 1.73 |
| GATACAGGGTCAAGGACAGAGTACGCGTATTGAT | 1.69 |
| ATCGAAAGGTCGACGAGGCGAGTATACACCGTTT | 0.0419 |
| TGAATGAGGTTATAGATCAGGGAACGTGGCGTCG | 0.661 |
| CCTAGCCGGCCAGGGTCACTCAAGCATTTCGCTT | -0.658 |
| CCTACTGGGCCAACGTCATTGATCAGTCAAAGCA | -0.369 |
| GCTAGTTGCTCAGTAAAAGGTCACACACCGGTCG | 1.56 |

| Sequence | PBM binding z-score |
| --- | --- |
| TCTTGTAGATCAGCGGGTTAAGAAAGCTGGCCAA | -0.539 |
| ACTAGCTGGCCAAGTTTGGGTCACTCAAACAAAG | -1.29 |
| TCTAGTTGGTCAAAGGTCAGACACTCGAAATGCG | 3.82 |
| ACTAGCAGGCCAAGTTCGGGTCACTCAAACAAAG | -0.287 |
| CGTCCAAGGTCAATGCTAGTTCAGTGAAAGCATT | 0.972 |
| CAGTCTAGGTCAGGGCCAGTATAGGAGGAACGTT | 0.439 |
| TCGAGTAGGTTACCAATGGGGCATTCAACTTTCT | -0.285 |
| TGAGTGAGGTTAAAGATCAGGGAACGTGGCGTCG | 0.307 |
| AGAAGGAGGTTACCAAAGATCAGGGAAACGCTTG | 0.412 |
| GCTAGTAGGCCATTTGGGTCACTCAATGACGGGC | -0.704 |
| ACAGACAGGTGATGAAGGTCACTCAGGCTATCAT | 0.664 |
| ACTTACGGGTCAACCAGGTTATAGCACGCGTATA | 1.57 |
| TCTTGAAGATCAAGCAGGTTAAGAAAGCCTGAGT | -1.22 |
| TGAATGGGGTTATAAGATCAGGGAACGTTGCAAA | 2.01 |
| ATATGTAGGTTATCTGGTCATTCAGTTTGCGCAT | 1.75 |
| ACTAGCAGGCCAAGTTTGAGTCACTCAAACAAAG | -1.17 |
| CCTCCTGGGCCATTCAGAGGTCATTGATCATATG | 0.138 |
| CCTAGCAGGACAATCTGGGTCACTCAAGGCTTGA | -0.343 |
| TCATATAGGTAATACAGGTGAAAGTAGGCATCTA | 1.69 |
| CGTCACAGTTCAACTAAGGTAACGTAAAGCACGC | 0.677 |
